# The antibiotic and cytotoxicity screens of Wong et al. (2023)
# Out of some 39,000 compounds screened, about 1,500 (3.8%) were called active. The entries come from a sample that favours actives as a whole.
# Test system: HSkMC (human skeletal muscle cells)
# Test: cytotoxicity call (relative viability < 0.9)
# Conditions: 10 µM
row,SMILES,cytotoxicity call
1,C[C@H]1CN([C@@H](C)CO)C(=O)c2cccc(NC(=O)Nc3ccccc3)c2O[C@H]1CN(C)S(C)(=O)=O,inactive
2,C[C@@H]1CN([C@H](C)CO)C(=O)c2cc(NC(=O)NC3CCCCC3)ccc2O[C@@H](C)CCCCO[C@H]1CN(C)C(=O)NC1CCCCC1,inactive
3,C[C@@H]1CCCCO[C@@H](CN(C)C(=O)Nc2ccccc2)[C@H](C)CN([C@H](C)CO)C(=O)c2cc(NC(=O)Cc3ccccc3)ccc2O1,inactive
4,CCS(=O)(=O)NCC[C@H]1CC[C@@H](NS(=O)(=O)c2ccccc2C)[C@@H](CO)O1,inactive
5,C[C@H]1CN([C@@H](C)CO)C(=O)c2cc(NS(=O)(=O)c3ccc(F)cc3)ccc2O[C@H]1CN(C)S(=O)(=O)c1cccs1,inactive
6,C[C@@H]1CN([C@@H](C)CO)C(=O)c2cc(NC(=O)Nc3ccc(C(F)(F)F)cc3)ccc2O[C@@H](C)CCCCO[C@@H]1CN(C)Cc1ccc2c(c1)OCO2,inactive
7,CS(=O)(=O)Nc1ccc2c(c1)[C@@H]1C[C@@H](CC(=O)NCc3ccc(-c4ccccc4)cc3)O[C@@H](CO)[C@@H]1O2,active
8,Cc1noc(C)c1NC(=O)N(C)C[C@@H]1Oc2ccc(NC(=O)c3ccncc3)cc2CC(=O)N([C@H](C)CO)C[C@H]1C,inactive
9,COc1cccc(S(=O)(=O)Nc2ccc3c(c2)[C@H]2C[C@@H](CC(=O)NCCc4ccccc4)O[C@@H](CO)[C@H]2O3)c1,inactive
10,CN1C(=O)c2cc(NC(=O)c3cccs3)ccc2OC[C@H]2O[C@@H](CC(=O)NCC(F)(F)F)CC[C@H]21,inactive
11,C[C@H]1CN([C@@H](C)CO)C(=O)c2c(c3ccccc3n2C)-c2ccccc2CO[C@H]1CN(C)Cc1ccccc1C(F)(F)F,inactive
12,CN(C)C(=O)c1cccc(-c2cccc(-c3nc(C(=O)NC4CCCCC4)cc4c3[C@@H](CCO)N([S@](=O)C(C)(C)C)C4)c2)c1,inactive
13,C[C@H](CO)N1C[C@H](C)[C@H](CN(C)C(=O)Nc2ccccc2)OCCCC[C@H](C)Oc2ccc(NC(=O)Nc3cccc4ccccc34)cc2C1=O,inactive
14,C[C@@H]1CCCCO[C@@H](CN(C)CC2CCCCC2)[C@@H](C)CN([C@H](C)CO)C(=O)c2cc(NC(=O)Nc3ccccc3)ccc2O1,inactive
15,COc1cccc(S(=O)(=O)N(C)C[C@H]2OCc3cn(nn3)CCCC(=O)N([C@H](C)CO)C[C@H]2C)c1,inactive
16,C[C@H]1CN([C@@H](C)CO)C(=O)c2cc(NC(=O)CCCN(C)C)ccc2O[C@H]1CN(C)Cc1ccc2c(c1)OCO2,inactive
17,CO[C@H]1CN(C)C(=O)c2cc(NS(=O)(=O)c3cn(C)cn3)ccc2OC[C@H](C)N(Cc2cccc(F)c2)C[C@@H]1C,inactive
18,C[C@@H]1CCCCO[C@@H](CN(C)C(=O)Nc2ccc3c(c2)OCO3)[C@@H](C)CN([C@H](C)CO)C(=O)c2cc(NC(=O)CCCCCC(=O)Nc3ccccc3N)ccc2O1,inactive
19,C[C@H](CO)N1C[C@H](C)[C@H](CN(C)Cc2ccc(C(F)(F)F)cc2)Oc2ccc(NC(=O)Nc3ccc(C(F)(F)F)cc3)cc2CC1=O,active
20,CC(=O)O[C@H]1C=C[C@@H](O)C1,inactive
21,O=C(O)CN(CC(=O)O)Cc1cc2c(-c3ccccc3C(=O)O)c3cc(CN(CC(=O)O)CC(=O)O)c(=O)cc-3oc2cc1O,inactive

row,SMILES,cytotoxicity call
1,C[C@@H]1CN([C@H](C)CO)C(=O)c2cccc(NC(=O)Nc3ccc(C(F)(F)F)cc3)c2O[C@H]1CN(C)Cc1ccc(C(F)(F)F)cc1,inactive
2,C[C@H]1CN([C@@H](C)CO)C(=O)Cc2cc(NC(=O)Nc3ccc(C(F)(F)F)cc3)ccc2O[C@H]1CN(C)Cc1ccc(-c2ccccc2)cc1,active
3,C[C@@H]1CN([C@@H](C)CO)C(=O)Cc2cc(NC(=O)Cn3cnnn3)ccc2O[C@@H]1CN(C)Cc1ccncc1,inactive
4,CN1CCN(C(=O)C[C@H]2C=C[C@H](NC(=O)Nc3ccccc3F)[C@@H](CO)O2)CC1,inactive
5,C[C@@H]1CN([C@@H](C)CO)C(=O)Cc2cc(NC(=O)Nc3ccc(C(F)(F)F)cc3)ccc2O[C@@H]1CN(C)C(=O)Nc1ccc(F)cc1,active
6,C[C@H](CO)N1C[C@H](C)[C@H](CN(C)Cc2ccc(Cl)c(Cl)c2)OCCCC[C@H](C)Oc2ccc(NC(=O)Nc3ccc(C(F)(F)F)cc3)cc2C1=O,inactive
7,CC(=O)N[C@@H](Cc1ccccc1)C(=O)O,inactive
8,CC1CCC2(C(=O)O)CCC3(C)C(=CCC4C5(C)CCC(O)C(C)(C)C5CCC43C)C2C1C (stereo not drawn),active
9,COc1ccc(NC(=O)Nc2cccc3c2O[C@H](CN(C)Cc2ccc(Oc4ccccc4)cc2)[C@@H](C)CN([C@@H](C)CO)C3=O)cc1,active
10,C[C@@H]1CN([C@@H](C)CO)C(=O)c2cc(NS(=O)(=O)c3ccc(F)cc3)ccc2O[C@@H](C)CCCCO[C@@H]1CN(C)Cc1ccc(C(F)(F)F)cc1,inactive
11,C[C@@H]1CN([C@H](C)CO)C(=O)c2cccc(NC(=O)Nc3ccccc3)c2O[C@H]1CN(C)Cc1ccc(Oc2ccccc2)cc1,inactive
12,C[C@@H]1CN([C@H](C)CO)C(=O)c2cc(NC(=O)Nc3cccc4ccccc34)ccc2O[C@@H](C)CCCCO[C@@H]1CN(C)C(=O)C1CCCCC1,inactive
13,CO[C@@H]1CN(C)C(=O)c2ccc(NS(=O)(=O)c3cccc(C)c3)cc2OC[C@@H](C)N(Cc2cc(F)ccc2F)C[C@H]1C,inactive
14,C[C@@H]1CN([C@H](C)CO)C(=O)c2cc(NC(=O)Nc3ccccc3)ccc2O[C@@H]1CN(C)C(=O)Nc1ccc(C(F)(F)F)cc1,inactive
15,COc1ccc(S(=O)(=O)N(C)C[C@H]2Oc3ccc(NC(=O)CCCN(C)C)cc3CC(=O)N([C@H](C)CO)C[C@@H]2C)cc1,inactive
16,O=C(C[C@H]1CC[C@@H](NS(=O)(=O)c2ccccc2)[C@H](CO)O1)NCc1ccncn1,inactive
17,Cc1ccc(S(=O)(=O)N(C)C[C@H]2Oc3ccc(NS(=O)(=O)c4ccc(F)cc4)cc3CC(=O)N([C@H](C)CO)C[C@H]2C)cc1,inactive
18,C[C@@H]1CN([C@@H](C)CO)C(=O)Cc2cc(NC(=O)CCCCCC(=O)Nc3ccccc3N)ccc2O[C@@H]1CN(C)Cc1ccc(C(F)(F)F)cc1,active
19,COCC(=O)N1C[C@]2(C1)CN([C@H](CO)c1c2c2ccc(cc2n1C)OC)C(=O)CN1CCOCC1,inactive
20,C[C@@H]1CN([C@H](C)CO)C(=O)c2cc(NC(=O)Cn3cnnn3)ccc2O[C@H]1CN(C)C(=O)Nc1ccc2c(c1)OCO2,inactive
21,C[C@H](CO)N1C[C@H](C)[C@H](CN(C)Cc2ccc(Oc3ccccc3)cc2)Oc2c(NC(=O)c3ccc(-c4nccs4)cc3)cccc2C1=O,active

row,SMILES,cytotoxicity call
1,C[C@H](CO)N1C[C@H](C)[C@H](CN(C)Cc2ccc(Cl)c(Cl)c2)Oc2ccc(NC(=O)Nc3ccc(F)cc3)cc2CC1=O,active
2,Nc1ccc(-n2cc(CCC(=O)NO)nn2)cc1,inactive
3,CC1=Nc2ccccc2NC(C)(C)C1,inactive
4,C[C@@H]1CN([C@H](C)CO)C(=O)c2cc(NC(=O)c3ccncc3)ccc2O[C@H]1CN(C)Cc1ccc(Oc2ccccc2)cc1,inactive
5,C[C@H]1CN([C@@H](C)CO)C(=O)c2cccc(NC(=O)c3ccc(-c4nccs4)cc3)c2O[C@@H]1CN(C)Cc1ccc(C(F)(F)F)cc1,active
6,CNC(=O)c1ccccc1N,inactive
7,CC(C)Oc1cccc(-n2c(CCc3c[nH]c4ccc(Br)cc34)nc3ccccc3c2=O)c1,active
8,Cc1noc(C)c1S(=O)(=O)N(C)C[C@H]1Oc2ccc(NS(C)(=O)=O)cc2CC(=O)N([C@H](C)CO)C[C@@H]1C,inactive
9,COc1ccc(NC(=O)N(C)C[C@H]2Oc3c(NC(=O)Nc4ccc(C(F)(F)F)cc4)cccc3C(=O)N([C@@H](C)CO)C[C@@H]2C)cc1,active
10,Cc1cccc2ccccc12,inactive
11,Oc1c(Cl)cc(Cl)c(Cl)c1Cc1c(O)c(Cl)cc(Cl)c1Cl,active
12,CNC(=O)C[C@@H]1CC[C@@H]2[C@H](COC[C@H](O)CN2C(=O)Nc2cccc(OC)c2)O1,inactive
13,COc1ccc2c3c([nH]c2c1)[C@H](CO)N(C[C@]13CCN(CC1)Cc1ccc(cc1)F)C(=O)Nc1ccc(cc1)F,inactive
14,C[C@@H]1CN([C@H](C)CO)C(=O)c2cc(C3=CCCC3)cnc2O[C@@H]1CN(C)C(=O)c1ccc2c(c1)OCO2,inactive
15,COCCOC(=O)N1C(=O)[C@@]2(c3cc(C#Cc4ccc(OC)cc4)ccc31)[C@H](c1ccc(O)cc1)N1[C@H](c3ccccc3)[C@H](c3ccccc3)OC(=O)[C@H]1[C@@H]2C(=O)NC[C@H](O)c1ccccc1,inactive
16,C[C@H](CO)N1C[C@H](C)[C@@H](CN(C)C(=O)NC2CCCCC2)Oc2ccc(NC(=O)CCN3CCOCC3)cc2C1=O,inactive
17,CCN1C(=O)CN(CC(=O)O)C1=O,inactive
18,C[C@@H]1CN([C@H](C)CO)C(=O)Cc2cc(NC(=O)Nc3ccc(C(F)(F)F)cc3)ccc2O[C@H]1CN(C)Cc1ccncc1,inactive
19,C[C@H]1CCCCO[C@H](CN(C)CC2CC2)[C@@H](C)CN([C@@H](C)CO)C(=O)c2cc(NC(=O)C3CCCCC3)ccc2O1,inactive
20,COc1ccc(NC(=O)Nc2ccc3c(c2)C(=O)N([C@H](C)CO)C[C@H](C)[C@H](CN(C)Cc2ccc(Cl)c(Cl)c2)O3)cc1,inactive
